Over roughly 18,000 sequences, “log2 normalized intensity” has its median near 0.39; the highest 2% begin near 6.6. The entries come from a sample that favours the highest values as a whole.
Molecular target: T1, HNF4alpha2 (COS-7 nuclear extract) (Homo sapiens, UniProt P41235 1-474)
T1 sequence: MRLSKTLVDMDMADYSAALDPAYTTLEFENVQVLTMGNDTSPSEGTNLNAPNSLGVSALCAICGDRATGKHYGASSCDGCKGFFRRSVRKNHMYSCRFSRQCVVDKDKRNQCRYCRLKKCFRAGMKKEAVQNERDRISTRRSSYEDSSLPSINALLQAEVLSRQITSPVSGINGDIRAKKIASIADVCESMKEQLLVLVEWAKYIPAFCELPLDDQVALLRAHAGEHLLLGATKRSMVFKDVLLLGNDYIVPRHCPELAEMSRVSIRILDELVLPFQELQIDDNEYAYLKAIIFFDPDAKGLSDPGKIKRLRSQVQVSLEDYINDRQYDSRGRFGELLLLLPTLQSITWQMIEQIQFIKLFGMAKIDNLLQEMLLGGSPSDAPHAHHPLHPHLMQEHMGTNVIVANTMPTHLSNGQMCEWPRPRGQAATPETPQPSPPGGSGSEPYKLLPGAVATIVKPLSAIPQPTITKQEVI
Experiment: protein-binding microarray; COS-7 nuclear extract on double-stranded Agilent 4x180k PBM; binding buffer, salt, pH and temperature not given in the material; high values mean tight binding
Settings: chain copies: 2; label: 3' end of strand 1 on the slide; dsDNA, one strand shown
Summary of the method: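 Binding signal was defined as the normalized, background-corrected gProcessedSignal reported by Agilent software. It came from nuclear extracts of COS-7 cells transiently transfected with a human HNF4α isoform expression vector, applied to a custom Agilent SurePrint G3 4x180k array. That array held ~44,000 test sequences in quadruplicate as double-stranded ~60-nt oligonucleotides, and bound HNF4α was imaged at 2-µm resolution on an Agilent G2565CA scanner.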

| Sequence | binding signal [log2 normalized intensity] |
| --- | --- |
| ATATTCACTATCTGATCCTTTACAGAGATAGCCTAGGGAGATTAGAGTATCGGTCGA | -0.305 |
| CCTGCATATCCTGACTGCTGACCTTTAAGCGCCTAGGGAGATTAGAGTATCGGTCGA | 4.85 |
| TTGAAGCTCCAAGATAGGAATGTACATAATGCCTAGGGAGATTAGAGTATCGGTCGA | 1.11 |
| AACTAGCAACTTGGACCTTGATAGGAGTTAGCCTAGGGAGATTAGAGTATCGGTCGA | 2.88 |
| TGCCCTTTGCCCTCACTGGTAGAAGGCAGCGCCTAGGGAGATTAGAGTATCGGTCGA | 4.58 |
| GGCTGAATGGGCAAAGGTCACAAGAGGTGCGCCTAGGGAGATTAGAGTATCGGTCGA | 4.6 |
| CAAATAAACCTTTGACCAATTGACCCTATCGCCTAGGGAGATTAGAGTATCGGTCGA | 3.78 |
| AGTGAAGGTTCAGTGAAGTAGTGTGTATGAGCCTAGGGAGATTAGAGTATCGGTCGA | 2.27 |
| TGTGAGTCCAGTTGAATGATGGCGAGTGTGGCCTAGGGAGATTAGAGTATCGGTCGA | 1.62 |
| TTGACCTTTGGCCAAGGGCAGTGTTTGCCCGCCTAGGGAGATTAGAGTATCGGTCGA | 5.35 |
| AACTTCTTATCACTTGGTGGACATGGTTCAGCCTAGGGAGATTAGAGTATCGGTCGA | 2.02 |
| TTACCGGTGTGACTTTGGTTGGATTTCTTGGCCTAGGGAGATTAGAGTATCGGTCGA | 1.54 |
| GGCTGATGACCTTTGACTGAGATGGGAGCAGCCTAGGGAGATTAGAGTATCGGTCGA | 4.03 |
| AATGGAAGAATCACAGTGTGGGGCAAATCTGCCTAGGGAGATTAGAGTATCGGTCGA | -0.752 |
| GGTGAGATAAGAAGACTCCAGGGGACTGCCGCCTAGGGAGATTAGAGTATCGGTCGA | -0.872 |
| TGACAAGCAAACACAAACTATGACCTTTGAGCCTAGGGAGATTAGAGTATCGGTCGA | 8.49 |
| TTCCCTTGTTTACCTTGGTGTTTCTTTGATGCCTAGGGAGATTAGAGTATCGGTCGA | 1.68 |
| CTTTGCCCCCAGCCTCTCACAGTAGCCCAGGCCTAGGGAGATTAGAGTATCGGTCGA | 4.6 |
| GTTAAGTGAGTGGACTTTGGTCCTGGTCAGGCCTAGGGAGATTAGAGTATCGGTCGA | 6.52 |
| CCCGGCAGCCCTGCTCCCCGCCTTGGCCTCGCCTAGGGAGATTAGAGTATCGGTCGA | 1.56 |
| ACTGAATGTGACCTTTTGGACCACAGAGTGGCCTAGGGAGATTAGAGTATCGGTCGA | 5.39 |

| Sequence | binding signal [log2 normalized intensity] |
| --- | --- |
| AGTCCCTGTCCCTTCTTGGCAAGTTAATGTGCCTAGGGAGATTAGAGTATCGGTCGA | 1.94 |
| TAAGGAGCTGAGTCATAGTGGACTTTGCCTGCCTAGGGAGATTAGAGTATCGGTCGA | 6.9 |
| TCTCTGGGTCAAAGGTCATCGCACCGGCAGGCCTAGGGAGATTAGAGTATCGGTCGA | 7.15 |
| CTGAACTTTAAACTGGTGTGTCTTGCCTTTGCCTAGGGAGATTAGAGTATCGGTCGA | 2.06 |
| TCTTGACCAGGCAAGCTTGACCTTTGATCCGCCTAGGGAGATTAGAGTATCGGTCGA | 10.2 |
| ACAGGAGATCAGATGGGGTGAACTTTGGACGCCTAGGGAGATTAGAGTATCGGTCGA | 8.41 |
| CCTTTTTGGAATGTGTTTGCATGACTCATAGCCTAGGGAGATTAGAGTATCGGTCGA | 1.77 |
| CAGAAAAATGGAGCAGCTCTGTATTGAGATGCCTAGGGAGATTAGAGTATCGGTCGA | -0.99 |
| AGATCATCCTGCAGTTCCTGATCTTTGACCGCCTAGGGAGATTAGAGTATCGGTCGA | 7.04 |
| GGAGACCTGAAACTAGACCAAGAAGACTTTGCCTAGGGAGATTAGAGTATCGGTCGA | -0.974 |
| TGTAGGTAAGCACAAAGTACAGCTTTTTGTGCCTAGGGAGATTAGAGTATCGGTCGA | 1.13 |
| ACCAAGGGTCATGCTGGTCTCCTTGCCCCAGCCTAGGGAGATTAGAGTATCGGTCGA | 1.74 |
| TGCTCCAGTAAAAGCTCTACCTGACCTCCCGCCTAGGGAGATTAGAGTATCGGTCGA | 2.94 |
| CGACCTTTGCTCCCGACTCTGAGGCTCCATGCCTAGGGAGATTAGAGTATCGGTCGA | 4.94 |
| GACAGCTGGGCCCTGCCTGACCTGCCCTTTGCCTAGGGAGATTAGAGTATCGGTCGA | 4.42 |
| AAGAGCCAAAATGTGTTAGGCAAGCAAACTGCCTAGGGAGATTAGAGTATCGGTCGA | -0.953 |
| ATGTGGGGCGTGTGTTAGACTTTGGACCTGGCCTAGGGAGATTAGAGTATCGGTCGA | 8.86 |
| ATGTGGTATTAACATGTAAATATGACCTTTGCCTAGGGAGATTAGAGTATCGGTCGA | 7.12 |
| TCTACCTGACCTCCCAAAATTCTTCACATAGCCTAGGGAGATTAGAGTATCGGTCGA | -0.0778 |
| TGGACTTTGCACTAAAAGCCATGAGAAGGTGCCTAGGGAGATTAGAGTATCGGTCGA | 4.84 |
| ACCCTTTGAGTCCTTCATGGCTACCCTTCAGCCTAGGGAGATTAGAGTATCGGTCGA | 0.859 |

Reference: publication PMC10726135, “HNF4α isoforms regulate the circadian balance between carbohydrate and lipid metabolism in the liver”
